Measurements taken from PubChem BioAssay (NCATS).
Results filed as inconclusive are left out. Active and inactive are the calls of the source. Calls follow the shape of the dose curve; as a rule, active = well fitted cell-killing curve with a large enough effect; inconclusive = small, poorly fitted or top-dose-only effect, or effect the other way; inactive = flat fitted curve, though single readings scatter.

How the values were obtained:
Assay in all cases: Primary qHTS to identify gynecologic anti-cancer compounds using libraries of approved drugs and bioactive compounds (AID 1345084); also: nearly all actives have a fitted effect of over 55% in size
[1] = system: C33A; conditions: Gynecologic cancer cell panel viability, ATPlite luminescence, 48 h; series mostly up to 57.5 µM
Procedure, shortened: (§1)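 48 h compound exposure at 37 C, 5% CO2; five-point qHTS. ATPlite luminescence readout of cell ATP.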

[2] = system: CAOV3; conditions: Gynecologic cancer cell panel viability, ATPlite luminescence, 48 h; series mostly up to 57.5 µM
Procedure, shortened: as §1

[3] = system: CASKI; conditions: Gynecologic cancer cell panel viability, ATPlite luminescence, 48 h; series mostly up to 57.5 µM
Procedure, shortened: as §1

[4] = system: Es-2; conditions: Gynecologic cancer cell panel viability, ATPlite luminescence, 48 h; series mostly up to 57.5 µM
Procedure, shortened: as §1

[5] = system: HeLa; conditions: Gynecologic cancer cell panel viability, ATPlite luminescence, 48 h; series mostly up to 57.5 µM
Procedure, shortened: as §1

[6] = system: Hek293T; conditions: Gynecologic cancer cell panel viability, ATPlite luminescence, 48 h, control line for the selectivity index; series mostly up to 57.5 µM
Procedure, shortened: as §1

[7] = system: JEG-3; conditions: Gynecologic cancer cell panel viability, ATPlite luminescence, 48 h; series mostly up to 57.5 µM
Procedure, shortened: as §1

[8] = system: OV90; conditions: Gynecologic cancer cell panel viability, ATPlite luminescence, 48 h; series mostly up to 57.5 µM
Procedure, shortened: as §1

[9] = system: PA-1; conditions: Gynecologic cancer cell panel viability, ATPlite luminescence, 48 h; series mostly up to 57.5 µM
Procedure, shortened: as §1

[10] = system: SKOV3; conditions: Gynecologic cancer cell panel viability, ATPlite luminescence, 48 h; series mostly up to 57.5 µM
Procedure, shortened: as §1

[11] = system: Tov-21-G; conditions: Gynecologic cancer cell panel viability, ATPlite luminescence, 48 h; series mostly up to 57.5 µM
Procedure, shortened: as §1

[12] = system: Tov112D; conditions: Gynecologic cancer cell panel viability, ATPlite luminescence, 48 h; series mostly up to 57.5 µM
Procedure, shortened: as §1

Measured: Potency

CO[C@@H]1[C@H](O)CCC2(CO2)[C@H]1[C@@]1(C)O[C@@H]1CC=C(C)C (stereo not given in full)
inactive: all assays above

O=C(Nc1cc(C(F)(F)F)cc(C(F)(F)F)c1)c1cnc(Cl)nc1C(F)(F)F
inactive: all assays above

Cc1cccc(C#Cc2cc(F)cc(C#N)c2)n1
inactive: all assays above

COCCCNC(=O)c1ccc(Cn2c(=O)c3ccccc3n(Cc3ccc(C(C)C)cc3)c2=O)cc1
inactive: all assays above

C=C1C(=O)OC2C1CCC1(C)C(O)CCC(=C)C21 (stereo not given)
inactive: all assays above

Cn1ccc(NC(=O)c2cc(Oc3ccc(C(=O)N4CCC4)c(F)c3)c3c(c2)OC(C)(C)C3)n1
inactive: all assays above

CN(C)c1ccnc2sc3c(=O)n(N4CCCCCC4)cnc3c12
inactive: all assays above

Cc1ccc(C2(C(=O)N3CCC(n4nc(-c5ccccc5)oc4=O)CC3)CC2)cc1
inactive: all assays above

C[C@@H]1CC[C@]2(C(=O)O)CC[C@]3(C)C(=CCC4[C@@]5(C)CC[C@H](O)[C@](C)(C(=O)O)C5CC[C@]43C)C2[C@]1(C)O (stereo not given in full)
inactive: all assays above

C=C1/C(=C/C=C2\CCC[C@]3(C)[C@@H]([C@H](C)/C=C/[C@@H](C)C(C)C)CC[C@@H]23)C[C@@H](O)C[C@@H]1O
inactive: all assays above

C1=Cc2ccccc2C(=C2CCN(CCCCc3nn[nH]n3)CC2)c2ccccc21
inactive: all assays above

CNC(=O)[C@@H](c1ccccc1)N1CCc2cc(OC)c(OC)cc2[C@@H]1CCc1ccc(C(F)(F)F)cc1
inactive: all assays above

C=CC1(C)CC(O)C(C(=C)C(=O)OC)C(O)C1C(=C)CO (stereo not given)
inactive: all assays above

CC(C)=CCCC1(C)C2CCC1(C)C(O)C2 (stereo not given)
inactive: all assays above

CC(C)(Cc1nc(-c2ccc(O)cn2)no1)C(=O)NC1=C(C(=O)O)CCCC1
inactive: all assays above

O=C(Cc1c(F)cccc1F)Nc1cc(OCc2ccc(Cl)cc2)ccn1
inactive: all assays above

C=C(C)C1=C[C@@]2(C)C(=CC1=O)CC[C@@H](O)[C@@H]2C
inactive: all assays above

CC(C)c1c(O)ccc2c1CC[C@H]1C(C)(C)CCC[C@]21C
inactive: all assays above

N#Cc1ccc(N2N=C3c4ccc(C(=O)O)cc4CC[C@@H]3[C@@H]2C2CCCC2)cc1Cl
inactive: all assays above

COc1cc(O)cc(OC2OC(CO)C(O)C(O)C2O)c1 (stereo not given)
inactive: all assays above

O=S1(=O)CCN(Cc2cc(NCC3CCOCC3)c3[nH]c(-c4ccccc4)cc3c2)CC1
inactive: all assays above

C/C=C/C1=CC2=C(CO1)C(=O)C(C)(OC(=O)c1c(C)cc(O)cc1OC)C(O)C2 (stereo not given)
inactive: all assays above

CCC(C)/C=C(C)/C=C/C1=CC2=CC(=O)C3(C)OC(C)(O)C(C(=O)OC)C3C2=CO1 (stereo not given)
inactive: all assays above

CNCc1cc(-c2ccccc2F)n(S(=O)(=O)c2cccnc2)c1
inactive: all assays above

Clc1cccc(COc2cncc(N3CCNCC3)n2)c1
inactive: all assays above

CCC(CC)Nc1nc(C)c(-c2ccc(OC(F)(F)F)cc2OC)nc1OC
inactive: all assays above

Cc1nc(C#Cc2ccnc(Cl)c2)c(C)n1-c1ccc(OC(F)(F)F)cc1
inactive: all assays above

CC12CCC3C1C(c1c(cc(O)c(C(=O)c4ccccc4)c1O)O2)C3(C)C (stereo not given)
inactive: all assays above

COc1ccccc1OCCN1CC(COc2cccc3[nH]c4ccccc4c23)OCC1=O (stereo not given)
inactive: all assays above

O=C(Nc1ccccc1C(=O)NC1CCCCNC1=O)c1cc2ccccc2s1 (stereo not given)
inactive: all assays above

CC[C@H]1CN(c2nc(N)c(C(N)=O)nc2Cl)CCN1C1CCN(Cc2ccc(Cl)cc2)CC1
inactive: all assays above

CC(=O)O[C@@H]1C[C@@]23C[C@@]24CC[C@H](O[C@@H]2OC[C@H](O)[C@H](O)[C@H]2O)C(C)(C)[C@@H]4CC[C@H]3[C@]2(C)[C@@H](O)C34O[C@H](C[C@@H](C)[C@@H]3[C@@]12C)[C@@H](C(C)(C)O)O4
inactive: all assays above

Cc1ccnc(NC(=O)C(C)c2cccc(C(=O)c3ccccc3)c2)c1 (stereo not given)
inactive: all assays above

CC1=CC2/C=C(\C)CCC(O)C/C=C/C(=O)OC23C(=O)NC(CC(C)C)C3C1C (stereo not given)
inactive: all assays above

C=C1C(=O)O[C@H]2C1CCC(C)=C1C(=O)C=C(C)[C@@]12O (stereo not given in full)
inactive: all assays above

C/C=C(/C=C(C)/C=C/C=C/C=C(\C)C(=O)C12OC1C(O)(CCO)NC2=O)C(=O)OC (stereo not given)
inactive: all assays above

CC1(C)Oc2ncnc(N)c2N=C1c1ccc(C23CCC(CC(=O)O)(CC2)CC3)cc1
inactive: all assays above

COC(=O)c1sccc1S(=O)(=O)Nc1ccc(Nc2ccccc2)cc1OC
inactive: all assays above

Cc1cn2cc(C(=O)N(C)CCO)cc(NC3CCOc4cccc(C)c43)c2n1 (stereo not given)
inactive: all assays above

COc1cc(C(=O)O)ccc1NC(=O)C1NC(CC(C)(C)C)C(C#N)(c2ccc(Cl)cc2F)C1c1cccc(Cl)c1F (stereo not given)
inactive: all assays above

C=C1CC[C@@H](O)[C@]2(C)CC[C@H]3C(=C)C(=O)O[C@@H]3[C@@H]12
inactive: all assays above

CCC/C=C/C=C/C1CC(O)C2(O)C(=O)OCC12 (stereo not given)
inactive: all assays above

Cc1c(F)ccc(C(=O)Nc2cc([N+](=O)[O-])ccc2N2CCN(C)CC2)c1Cl
inactive: all assays above

O=S(=O)(Nc1cc(Cl)c(Oc2cnc3ccccc3c2)c(Cl)c1)c1ccc(Cl)cc1Cl
inactive: all assays above

CCOC(=O)c1ccc(OCCC2CCN(c3ccc(C)nn3)CC2)cc1
inactive: all assays above

CC(C)(C)c1ccc(C(=O)Nc2cc(Cl)c(Br)cc2C(=O)O)cc1
inactive: all assays above

Cc1cc(-c2ncc(-c3cccnc3)cc2/C=C/c2ccccc2)cnc1-c1cccnc1
inactive: all assays above

Cc1ccccc1CN1CCn2c1nc1c(c2=O)CN(Cc2ccccc2)CC1
inactive: all assays above

Cn1ncnc1[C@@H]1c2n[nH]c(=O)c3cc(F)cc(c23)N[C@H]1c1ccc(F)cc1
inactive: all assays above

CCc1ccccc1OC[C@@H](O)CN[C@H]1CCCc2ccccc21
inactive: all assays above

COc1cc(-c2nc(N[C@H](CO)Cc3ccccc3)ccc2C(=O)NCCOc2ccccc2)cc(OC)c1OC
inactive: all assays above

N#Cc1cccc(C(=O)Nc2cc(-c3ccccc3)nn2-c2ccccc2)c1
inactive: all assays above

CC(NCCCc1cccc(C(F)(F)F)c1)c1cccc2ccccc12 (stereo not given)
inactive: all assays above

COc1c2c(c(C)c3c1C(=O)OC3)O[C@@]1(C)C[C@@H](OC(C)=O)[C@]34O[C@](OC)(CC[C@]3(C)[C@H]1C2)OC4(C)C
inactive: all assays above

Cc1ccc(C)c(NC(=O)[C@@H]2CCCN2S(=O)(=O)c2cccc3cccnc23)c1
inactive: all assays above

Nc1nc2c(s1)CCN(Cc1ccc(Cl)cc1)CC2
inactive: all assays above

CCOc1ccc(-n2c(C(C)N(Cc3cccnc3)C(=O)Cc3ccc(F)c(C(F)(F)F)c3)nc3ncccc3c2=O)cc1 (stereo not given)
inactive: all assays above

C[C@@H](NC(=O)C(=O)c1c[nH]c2ccc([N+](=O)[O-])cc12)c1ccccc1
inactive: all assays above

CC(C)(C)c1ccc(C(=O)Nc2cn3cc(-n4ccnc4)ccc3n2)cc1
inactive: all assays above

COc1ccc(-c2csc(NC(=O)[C@H]3CCCCN3S(=O)(=O)c3ccc(C)cc3)n2)cc1
inactive: all assays above
